Assay results: PubChem BioAssay (EPA / NIEHS)
Activity calls are given as the source filed them. How the source made its calls: active means hit-call score of the fitted dose curve at least 0.9, where 1 is the maximum; inactive means score below 0.9.

The compounds below were run on CYP3A5 (gene 1577) (assay: LTEA_HepaRG_CYP3A5: Life Technologies and Expression Analysis (LTEA) Assay for CYP3A5 using HepaRG (AID 2283493)). Conditions: mRNA level, 48 h; actives raise or lower the signal.
Summary of the method: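 mRNA induction or loss of CYP3A5 assessed in HepaRG after 48 h dosing, 100 uM top concentration, duplicate wells; TaqMan qRT-PCR with ACTB, GAPDH, POLR2A normalization; 0.5% DMSO as negative control.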
In the case of `C#C[C@]1(O)CC[C@H]2[C@@H]3CCC4=CC(=O)CC[C@@H]4[C@H]3CC[C@@]21CC`, the outcome was “inactive”. In the case of `O=C(O)c1ccccc1`, the outcome was “inactive”. For `COC(=O)c1ccccc1C(=O)O`, the outcome was “inactive”. With `CC(C)(C)[C@@H](O)[C@@H](Cc1ccc(Cl)cc1)n1cncn1` the outcome was “inactive”. In the case of `c1ccc2[nH]c(-c3cscn3)nc2c1`, the outcome was “inactive”. In the case of `CCOC(=O)c1ccc(O)cc1`, the outcome was “inactive”. With `O=C(Nc1ccc([N+](=O)[O-])cc1Cl)c1cc(Cl)ccc1O` the AC50 was 7.24 µM (active). In the case of `COC(=O)c1ccc(I)cc1S(=O)(=O)NC(=O)Nc1nc(C)nc(OC)n1`, the outcome was “inactive”. With `CCCN(CCC)C(=O)SCC` the outcome was “inactive”. For `CCCCC(CC)COC(=O)c1ccccc1C(=O)O` (stereo not drawn), the outcome was “inactive”. `C[C@]12C[C@H](O)[C@H]3[C@@H](CCC4=CC(=O)CC[C@@]43C)[C@@H]1CC[C@@H]2C(=O)CO` was tested, and the outcome was “inactive”. With `S=C([S-])NCCNC(=S)[S-].[Mn+2]` the AC50 was 3.47 µM (active). With `O=C(O)C1(C(=O)Nc2ccc(Cl)cc2Cl)CC1` the outcome was “inactive”. In the case of `C=CCOC(Cn1ccnc1)c1ccc(Cl)cc1Cl` (stereo not drawn), the AC50 was 79.6 µM (active). `CCCOC(=O)NCCCN(C)C` was tested, and the outcome was “inactive”. With `COCCO` the outcome was “inactive”. For `C#CCOC(=O)[C@@H](C)Oc1ccc(Oc2ncc(Cl)cc2F)cc1`, the outcome was “inactive”. For `CC(=O)[C@H]1CC[C@H]2[C@@H]3CCC4=CC(=O)CC[C@]4(C)[C@H]3CC[C@]12C`, the AC50 was 84.6 µM (active). `CCN(CC)C(=O)c1cccc(C)c1` was tested, and the outcome was “inactive”. With `COc1c(Cl)ccc(Cl)c1C(=O)O` the outcome was “inactive”. With `CCCCCOC(=O)COc1cc(N2C(=O)C3=C(CCCC3)C2=O)c(F)cc1Cl` the outcome was “inactive”. With `CCC(C)OC(=O)N1CCCCC1CCO` (stereo not drawn) the outcome was “inactive”. With `CCCCOCCOCCOCc1cc2c(cc1CCC)OCO2` the outcome was “inactive”. With `CCOC(=O)COc1cc(-n2ncc(C(F)(F)F)c(C)c2=O)c(F)cc1Cl` the outcome was “inactive”. In the case of `CCCN(CCC)c1c([N+](=O)[O-])cc(C(F)(F)F)c(N)c1[N+](=O)[O-]`, the outcome was “inactive”. With `CC1(C)C(C=C(Cl)Cl)C1C(=O)OCc1cccc(Oc2ccccc2)c1` (stereo not drawn) the outcome was “inactive”.

The compounds below were run on Fatty Acid-Binding Protein 1 (FABP1), FABP1 (gene 2168) (assay: LTEA_HepaRG_FABP1: Life Technologies and Expression Analysis (LTEA) Assay for Fatty Acid-Binding Protein 1 (FABP1) using HepaRG (AID 2283494)). Conditions: mRNA level, 48 h; actives raise or lower the signal.
Summary of the method: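 HepaRG, 48 h post-plating switched to serum-free induction medium, then dosed 48 h (duplicate, 8 pts, ≤100 uM, 0.5% DMSO). RNA → Fluidigm TaqMan qRT-PCR, FABP1 normed to ACTB/GAPDH/POLR2A. Bidirectional curve fit vs DMSO.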
With `C#C[C@]1(O)CC[C@H]2[C@@H]3CCC4=CC(=O)CC[C@@H]4[C@H]3CC[C@@]21CC` the AC50 was 0.713 µM (active). In the case of `O=C(O)c1ccccc1`, the outcome was “inactive”. With `COC(=O)c1ccccc1C(=O)O` the outcome was “inactive”. In the case of `CC(C)(C)[C@@H](O)[C@@H](Cc1ccc(Cl)cc1)n1cncn1`, the AC50 was 50 µM (active). With `c1ccc2[nH]c(-c3cscn3)nc2c1` the outcome was “inactive”. In the case of `N[C@@H](Cc1cc(I)c(Oc2ccc(O)c(I)c2)c(I)c1)C(=O)O`, the AC50 was 40 µM (active). In the case of `CCOC(=O)c1ccc(O)cc1`, the outcome was “inactive”. In the case of `O=C(Nc1ccc([N+](=O)[O-])cc1Cl)c1cc(Cl)ccc1O`, the AC50 was 2.25 µM (active). `COC(=O)c1ccc(I)cc1S(=O)(=O)NC(=O)Nc1nc(C)nc(OC)n1` was tested, and the outcome was “inactive”. For `CCCN(CCC)C(=O)SCC`, the outcome was “inactive”. For `CCCCC(CC)COC(=O)c1ccccc1C(=O)O` (stereo not drawn), the outcome was “inactive”. With `C[C@]12C[C@H](O)[C@H]3[C@@H](CCC4=CC(=O)CC[C@@]43C)[C@@H]1CC[C@@H]2C(=O)CO` the outcome was “inactive”. In the case of `S=C([S-])NCCNC(=S)[S-].[Mn+2]`, the AC50 was 3.58 µM (active). In the case of `O=C(O)C1(C(=O)Nc2ccc(Cl)cc2Cl)CC1`, the AC50 was 77.5 µM (active). For `C=CCOC(Cn1ccnc1)c1ccc(Cl)cc1Cl` (stereo not drawn), the AC50 was 28.6 µM (active). `CCCOC(=O)NCCCN(C)C` was tested, and the outcome was “inactive”. With `COCCO` the outcome was “inactive”. With `C#CCOC(=O)[C@@H](C)Oc1ccc(Oc2ncc(Cl)cc2F)cc1` the AC50 was 64.4 µM (active). For `CC(=O)[C@H]1CC[C@H]2[C@@H]3CCC4=CC(=O)CC[C@]4(C)[C@H]3CC[C@]12C`, the AC50 was 35.8 µM (active). In the case of `CCN(CC)C(=O)c1cccc(C)c1`, the outcome was “inactive”. With `COc1c(Cl)ccc(Cl)c1C(=O)O` the outcome was “inactive”. In the case of `CCCCCOC(=O)COc1cc(N2C(=O)C3=C(CCCC3)C2=O)c(F)cc1Cl`, the outcome was “inactive”. `CCC(C)OC(=O)N1CCCCC1CCO` (stereo not drawn) was tested, and the outcome was “inactive”. `CCCCOCCOCCOCc1cc2c(cc1CCC)OCO2` was tested, and the outcome was “inactive”. `CCOC(=O)COc1cc(-n2ncc(C(F)(F)F)c(C)c2=O)c(F)cc1Cl` was tested, and the outcome was “inactive”. With `CCCN(CCC)c1c([N+](=O)[O-])cc(C(F)(F)F)c(N)c1[N+](=O)[O-]` the AC50 was 24.9 µM (active). In the case of `CC1(C)C(C=C(Cl)Cl)C1C(=O)OCc1cccc(Oc2ccccc2)c1` (stereo not drawn), the outcome was “inactive”.
